Several values for one entry are separate records, joined by “and”; a condition that tells them apart may be missing. Equal entries are not always repeated. Records with an inconclusive call do not appear. Where a call stands in place of a potency, no number is given. Activity calls are given as the source filed them. Unless noted, calls follow the shape of the dose curve; as a rule, active = well fitted curve in the direction sought with a large enough effect; inconclusive = small, poorly fitted or top-dose-only effect, or another doubt; inactive = no such curve, though single readings can be large; an effect the other way counts as inactive or inconclusive.
Key:
[1] = target: Cytochrome P450 2C9 (Homo sapiens) (UniProt P11712); test: Cytochrome P450 family 2 subfamily C member 9 (CYP2C9) small molecule antagonists: luciferase biochemical (cell-free) qHTS assay (AID 1645842; active = well fitted curve in the direction sought with a large enough effect in the repeat runs; an effect the other way counts as inactive or inconclusive; also: nearly all actives have a fitted effect of over 55% in size; also: potency is read from the fitted curve at half-maximal effect)
Summary of the method: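 P450-Glo CYP2C9 system: proluciferin substrate with enzyme in mix containing 0.4% BSA, 10 min at room temperature, then NADPH regeneration solution added and incubated 1 h at 37C. Detection reagent stopped reaction; luminescence read after 20 min as RLU.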

[2] = target: Glutathione peroxidase 1 (Homo sapiens) (UniProt P07203); test: Primary qHTS Assay for Inhibitors of Recombinant Selenoprotein Glutathione Peroxidase 1 (GPX1) (AID 1845191); also: nearly all actives have a fitted effect of over 65% in size
Summary of the method: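 NADPH consumption tracked by fluorescence at 340/450 nm between t=0 and t=15 min, room temperature. Final mix: 10 nM GPX1, 100 nM glutathione reductase, 1 mM GSH, 0.5 mM NADPH, 0.5 mM cumene hydroperoxide, 0.01% BSA; 30 min compound–enzyme preincubation.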

[3] = Primary qHTS for inhibitors of nuclear receptor binding SET domain protein 2 (NSD2) in an isogenic RCH-ACV NSD2 p.E1099K mutant (9B) (AID 1645876); also: nearly all actives have a fitted effect of over 70% in size; also: potency is read from the fitted curve at half-maximal effect
[4] = Primary qHTS for inhibitors of nuclear receptor binding SET domain protein 2 (NSD2) in an RCH-ACV wild type WT cells (2C) (AID 1645877); also: nearly all actives have a fitted effect of over 70% in size; also: potency is read from the fitted curve at half-maximal effect
[5] = target: N-terminal Xaa-Pro-Lys N-methyltransferase 1 (Homo sapiens) (UniProt Q9BV86); test: Confirmatory qHTS for Inhibitors of N-terminal methyltransferase 1 (NTMT1): MTaseGlo Assay (AID 1645874); also: nearly all actives have a fitted effect of over 65% in size; also: potency is read from the fitted curve at half-maximal effect;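 as to activity change, negative = inhibition: luminescence from SAH made as NTMT1 methylates SPKRIA peptide using SAM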
Summary of the method: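 Room-temperature NTMT1 reaction, 30 min, with 100 uM SAM and 1 uM SPKRIA substrate; enzyme 125 nM. Read-out: MTase-Glo luminescence, normalized to no-enzyme and DMSO controls.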

[6] = target: Catechol O-methyltransferase (Homo sapiens) (UniProt P21964); test: Confirmatory Screen for Target Class Profiling of Small Molecule Inhibitors of Methyltransferases (AID 1745852; calls by dose curve; also: potency is read from the fitted curve at half-maximal effect); settings: MTase-Glo luminescence, SAH detection, recombinant enzyme; measured here: COMT max response; stronger effect = lower value
[7] = target: Guanidinoacetate N-methyltransferase (Homo sapiens) (UniProt Q14353); test: as above; settings: activity change, negative = inhibition: at 57.3 µM (top of the series) unless noted
[8] = target: Nicotinamide N-methyltransferase (Homo sapiens) (UniProt P40261); test: as above; settings: MTase-Glo luminescence, SAH detection, recombinant enzyme; measured here: NNMT max response; stronger effect = lower value
[9] = target: Phenylethanolamine N-methyltransferase (Homo sapiens) (UniProt P11086); test: as above; settings: MTase-Glo luminescence, SAH detection, recombinant enzyme; measured here: PNMT max response; stronger effect = lower value
[10] = NCATS anti-infectives library activity on HEK293 viability as a counter-qHTS vs the C. elegans viability qHTS (AID 1745854)
Summary of the method: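 Cytotoxicity counter-screen to a worm viability qHTS: CellTiter-Glo luminescence read 10 min after reagent addition. Compounds (final up to 41.7 uM, a 1:5 dilution series) incubated 24 hr at 37C with 1,500 HEK293 cells per well; digitonin control.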

Chain of Glutathione peroxidase 1 (Homo sapiens) (P07203 whole entry, looked up): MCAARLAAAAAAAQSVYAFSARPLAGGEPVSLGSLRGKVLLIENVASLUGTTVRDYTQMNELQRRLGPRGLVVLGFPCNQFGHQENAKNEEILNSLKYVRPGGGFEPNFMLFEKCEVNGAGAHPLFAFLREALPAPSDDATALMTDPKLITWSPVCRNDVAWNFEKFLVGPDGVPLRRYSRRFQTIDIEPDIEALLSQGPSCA
Chain of Cytochrome P450 2C9 (Homo sapiens) (P11712 whole entry, looked up): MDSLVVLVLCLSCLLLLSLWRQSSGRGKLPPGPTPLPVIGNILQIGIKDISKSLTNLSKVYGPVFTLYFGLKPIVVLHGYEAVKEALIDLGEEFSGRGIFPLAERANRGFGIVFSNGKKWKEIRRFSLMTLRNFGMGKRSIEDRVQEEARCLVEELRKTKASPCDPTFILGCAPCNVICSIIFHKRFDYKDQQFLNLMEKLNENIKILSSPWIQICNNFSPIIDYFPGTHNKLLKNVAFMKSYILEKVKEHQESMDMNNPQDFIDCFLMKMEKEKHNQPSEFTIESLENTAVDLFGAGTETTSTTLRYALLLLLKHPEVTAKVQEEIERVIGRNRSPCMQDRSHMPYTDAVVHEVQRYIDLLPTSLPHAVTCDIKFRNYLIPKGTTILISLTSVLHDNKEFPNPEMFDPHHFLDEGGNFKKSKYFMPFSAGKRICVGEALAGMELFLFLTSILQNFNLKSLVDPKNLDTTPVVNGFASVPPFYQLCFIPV
Chain of Catechol O-methyltransferase (Homo sapiens) (P21964 whole entry, looked up): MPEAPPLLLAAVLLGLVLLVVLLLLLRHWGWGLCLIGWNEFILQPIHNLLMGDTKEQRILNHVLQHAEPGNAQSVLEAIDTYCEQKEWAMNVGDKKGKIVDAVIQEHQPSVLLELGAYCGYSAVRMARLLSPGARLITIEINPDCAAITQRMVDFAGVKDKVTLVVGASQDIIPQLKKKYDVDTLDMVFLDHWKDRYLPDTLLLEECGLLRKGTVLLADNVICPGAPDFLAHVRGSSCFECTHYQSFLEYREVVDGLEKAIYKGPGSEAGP
Chain of Phenylethanolamine N-methyltransferase (Homo sapiens) (P11086 whole entry, looked up): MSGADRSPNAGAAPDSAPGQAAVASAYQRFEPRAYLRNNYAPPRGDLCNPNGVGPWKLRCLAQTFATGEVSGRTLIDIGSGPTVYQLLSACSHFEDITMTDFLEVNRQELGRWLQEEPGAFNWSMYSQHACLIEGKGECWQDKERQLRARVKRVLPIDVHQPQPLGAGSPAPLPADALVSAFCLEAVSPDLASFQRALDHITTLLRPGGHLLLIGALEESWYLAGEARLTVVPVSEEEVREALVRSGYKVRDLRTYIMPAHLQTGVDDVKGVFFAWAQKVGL
Chain of Nicotinamide N-methyltransferase (Homo sapiens) (P40261 whole entry, looked up): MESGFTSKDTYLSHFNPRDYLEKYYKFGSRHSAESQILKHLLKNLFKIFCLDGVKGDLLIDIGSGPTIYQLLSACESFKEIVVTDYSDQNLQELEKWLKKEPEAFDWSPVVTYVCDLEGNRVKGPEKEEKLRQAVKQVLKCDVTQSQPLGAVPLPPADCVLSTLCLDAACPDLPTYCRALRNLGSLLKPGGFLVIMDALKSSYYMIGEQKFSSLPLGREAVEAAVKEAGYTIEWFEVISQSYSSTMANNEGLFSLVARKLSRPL
Chain of N-terminal Xaa-Pro-Lys N-methyltransferase 1 (Homo sapiens) (Q9BV86 whole entry, looked up): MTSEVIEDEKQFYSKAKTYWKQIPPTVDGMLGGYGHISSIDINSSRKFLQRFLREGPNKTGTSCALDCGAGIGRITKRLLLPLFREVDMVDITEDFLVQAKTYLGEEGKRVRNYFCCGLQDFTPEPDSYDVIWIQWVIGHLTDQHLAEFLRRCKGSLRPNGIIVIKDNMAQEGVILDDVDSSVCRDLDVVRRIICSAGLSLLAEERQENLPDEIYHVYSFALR

## C[C@H](Oc1ccc(S(C)(=O)=O)cc1C(=O)N1CCN(c2ncc(C(F)(F)F)cc2F)CC1)C(F)(F)F
[1]
  Potency: 6.74 µM (active)
[2]
  Potency: inactive

## COc1ccc(C[C@H](N)C(=O)N[C@@H]2[C@H](O)[C@H](n3cnc4c(N(C)C)ncnc43)O[C@@H]2CO)cc1
[3]
  Potency: 0.325 µM (active)
[4]
  Potency: 0.205 µM (active)

## Cc1noc(=O)c2ccc(NC(=O)C(O)(CC(C)(C)c3cccc4c3OCC4)C(F)(F)F)cc12 (stereo unspecified)
[1]
  Potency: inactive
[2]
  Potency: inactive

## CNC(=O)c1ccccc1Nc1nc(Nc2ccc3c(c2OC)CCC[C@@H](N2CCN(CCO)CC2)C3)ncc1Cl
[3]
  Potency: 6.61 µM (active)
[4]
  Potency: 6.61 µM (active)

## O=C(C(c1ccccc1)c1ccccc1)N1CCN(CC(O)COc2cccc3ncccc23)CC1 (stereo unspecified)
[1]
  Potency: 12 µM (active)
[4]
  Potency: 14.5 µM (active) and 20.9 µM (active)
[2]
  Potency: inactive

## CC(C)C(N)C(=O)OCCOCn1cnc2c(=O)[nH]c(N)nc21 (stereo unspecified)
[3]
  Potency: inactive
[4]
  Potency: inactive

## C/C=C/c1ccc2oc(-c3ccc(O)c(OC)c3)c(C)c2c1
[5]
  Potency: inactive
[3]
  Potency: 14.5 µM (active)
[4]
  Potency: 16.3 µM (active)
[2]
  Potency: inactive

## CC(Oc1cc(-n2cnc3ccc(CN4CCN(C)CC4)cc32)sc1C(N)=O)c1ccccc1C(F)(F)F (stereo unspecified)
[5]
  Potency: 21.4 µM (active)
[3]
  Potency: 0.578 µM (active)
[6]
  activity: -36.6%
[7]
  Potency: 30.4 µM (active)
[8]
  activity: -27.1%
[9]
  activity: -38.1%
[2]
  Potency: inactive

## C[C@@H]1CCN(C(=O)N2CCCC2)C[C@@H]1N(C)c1ncnc2[nH]ccc12
[1]
  Potency: inactive
[2]
  Potency: inactive

## O=C1CSc2ccccc2N1Cc1cccc(C(F)(F)F)c1
[1]
  Potency: inactive
[6]
  activity: -10.1%
[7]
  activity change, negative = inhibition: -5.12%
[8]
  activity: -46.9%
[9]
  activity: -11.4%
[2]
  Potency: inactive

## CCOC(=O)C(CCc1ccccc1)NC1CSC(c2cccs2)CN(CC(=O)O)C1=O (stereo unspecified)
[3]
  Potency: inactive
[4]
  Potency: inactive

## CC1=C(/C=C/C(C)=C\C=C\C(C)=C/C(=O)O)C(C)(C)CCC1
[3]
  Potency: inactive

## CC(C)CC1NC(=O)C(C)NC(=O)C(CC(C)C)OC(=O)CCCNC1=O (stereo unspecified)
[3]
  Potency: inactive
[4]
  Potency: inactive

## CC(C)CN(C[C@@H](O)[C@H](Cc1ccccc1)NC(=O)O[C@@H]1CO[C@H]2OCC[C@H]21)S(=O)(=O)c1ccc(N)cc1
[3]
  Potency: inactive
[4]
  Potency: inactive

## O=C1OCC(c2ccccc2)=C1Cc1ccccc1
[3]
  Potency: inactive
[4]
  Potency: inactive

## O=C(c1cc2c(cc1F)OC(c1ccc(F)cc1)(c1ccc(Cl)cc1Cl)O2)N1CCOCC1 (stereo unspecified)
[1]
  Potency: 10.7 µM (active)
[4]
  Potency: 20.5 µM (active)
[2]
  Potency: inactive

## Cc1cc(N2CCN([C@@H]3CN[C@H](C(=O)N4CCSC4)C3)CC2)n(-c2ccccc2)n1
[1]
  Potency: inactive
[10]
  Potency: inactive
[2]
  Potency: inactive

## CC1(C)CC[C@]2(C(=O)O)CC[C@]3(C)C(=CCC4[C@@]5(C)C[C@@H](O)[C@H](O)C(C)(C)C5CC[C@]43C)C2C1 (stereo partly specified)
[3]
  Potency: inactive
[4]
  Potency: inactive

## COc1cc2c(cc1O)CC[C@H]1[C@@H]2CC[C@]2(C)[C@H](O)CC[C@@H]12
[5]
  Potency: 39.8 µM (active)
[3]
  Potency: 1.45 µM (active)
[4]
  Potency: 0.916 µM (active)
[6]
  activity: -76.8%
[7]
  activity change, negative = inhibition: 0.377%
[8]
  activity: -2.72%
[9]
  activity: -7.82%
[2]
  Potency: inactive

## COc1cc(OC)cc(C(=O)Nc2ccc(Cl)c(-c3nc4ccc(N(C)C)cc4[nH]3)c2)c1
[1]
  Potency: 1.69 µM (active)
[6]
  activity: -4.1%
[7]
  activity change, negative = inhibition: -3.69%
[8]
  activity: -8.83%
[9]
  activity: -5.51%
[2]
  Potency: inactive

## Cc1nc2ccc(Oc3ccc(F)cc3)cc2c(=O)n1C[C@H]1CCCN(C(C)C)C1
[1]
  Potency: inactive
[2]
  Potency: inactive

## NC(=O)c1cccc(-c2cc(OC(=O)NC3CCCCC3)ccc2O)c1
[5]
  Potency: inactive
[2]
  Potency: inactive

## C[C@@H]1C(=O)O[C@H]2[C@@H](O)C34[C@H]5C[C@@H](C(C)(C)C)C36[C@@H](OC(=O)[C@@H]6O)O[C@@]4(C(=O)O5)[C@@]12O (stereo partly specified)
[3]
  Potency: inactive
[4]
  Potency: inactive

## Cc1cc2c(c(=O)[nH]1)OC(C(O)CC(C)C)O2 (stereo unspecified)
[5]
  Potency: inactive
[3]
  Potency: inactive
[2]
  Potency: inactive

## CCC1=CC2CN(C1)Cc1c([nH]c3ccccc13)[C@@](C(=O)OC)(c1cc3c(cc1OC)N(C)[C@H]1[C@@](O)(C(=O)OC)[C@H](OC(C)=O)[C@]4(CC)C=CCN5CC[C@]31[C@@H]54)C2 (stereo partly specified)
[3]
  Potency: 0.0796 µM (active)

## COc1ccc(CNC(=O)c2sc3nc(C)cc(C)c3c2N)cc1
[1]
  Potency: 3.79 µM (active)
[4]
  Potency: inactive

## Cc1cnc(Nc2ccc(F)cc2Cl)nc1-c1c[nH]c(C(=O)NC(CO)c2cccc(Cl)c2)c1 (stereo unspecified)
[5]
  Potency: inactive
[3]
  Potency: 8.33 µM (active)
[4]
  Potency: 2.3 µM (active)

## C[C@@H]1C[C@@H]2O[C@H]2/C=C\C=C\C(=O)Cc2c(Cl)c(O)cc(O)c2C(=O)O1
[3]
  Potency: 1.01 µM (active)
[4]
  Potency: 0.45 µM (active)

## Cc1ccc(C(=O)N(CCCN)C(c2nc3cc(Cl)ccc3c(=O)n2Cc2ccccc2)C(C)C)cc1 (stereo unspecified)
[3]
  Potency: 0.0058 µM (active)
[4]
  Potency: 0.0073 µM (active)

## COc1c/c(=C2\C=c3ccccc3=N2)[nH]/c1=C\c1[nH]c(C)cc1C
[3]
  Potency: 5.78 µM (active)
[4]
  Potency: 4.59 µM (active)

## COc1cccc2cc3c(c(O[C@@H]4O[C@H](CO[C@@H]5O[C@H](CO)[C@@H](O)[C@H](O)[C@H]5O)[C@@H](O)[C@H](O)[C@H]4O)c12)C(C)OC3=O (stereo partly specified)
[3]
  Potency: inactive
[4]
  Potency: inactive

From PubChem BioAssay (NCATS)
